Compound activity: PubChem BioAssay, National Center for Advancing Translational Sciences (NCATS)
HEK cytotox = kills HEK 293 cells | HEK 293 viability, ATP luminescence (CellTiter-Glo), 48-72 h | Potency, µM (series often up to 115 µM), for inactives: at the highest dose activity change, negative = cytotoxicity, usual class: inhibitors | 6.6% of 94,000 active; also: % is scaled to controls: 0 for no effect and ±100 for the full control effect; nearly all actives have a fitted effect of over 60% in size
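CellTiter-Glo luminescence (cellular ATP) was read after 48 or 72 hr of compound exposure at 37 degree Celsius. Cells were HEK 293 plated at 250 cells/well.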
NIH3T3 tox = cytotoxic compounds in NIH 3T3 cells; 4.3% of 94,000 active; NIH 3T3 viability, CellTiter-Glo ATP luminescence, 48-72 h; Potency, µM (highest dose often 96.7 µM), without a hit: top-dose activity change, negative = cytotoxicity, hits mostly inhibitors; also: % is scaled to controls: 0 for no effect and ±100 for the full control effect; nearly all actives have a fitted effect of over 55% in size
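Cytotoxicity was measured by CellTiter-Glo ATP luminescence after 48 or 72 h compound exposure at 37 °C. Mouse NIH 3T3 fibroblasts were seeded at 400 cells/well and dosed by 23 nL pin transfer.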
GPT2 inh = GPT2 alanine aminotransferase inhibition; Q8TD30; Recombinant GPT2, coupled pyruvate oxidase/HRP Amplex Red fluorescence; Potency, µM (doses to about 57.7 µM), for the others: at the highest dose activity change, negative = inhibition, hits mostly inhibitors; 0.25% of 100,000 active; also: % is scaled to controls: 0 for no effect and ±100 for the full control effect; nearly all actives have a fitted effect of over 60% in size
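Fluorescence read-out: pyruvate from GPT2 turnover coupled to pyruvate oxidase, HRP and Amplex Red (0.2mM ThPP, 0.2U/mL PO and HRP, 50uM Amplex final). Substrates 250uM a-KG, 2mM L-alanine; enzyme 10ng/uL; 30 min RT.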
FLuc inh = inhibitors of firefly (Photinus pyralis) luciferase; P08659; purified P. pyralis luciferase, luminescence, biochemical; Potency, µM (doses to about 115 µM), usual class: inhibitors; 2.5% of 76,000 active; AID 1347043; also: % is scaled to controls: 0 for no effect and ±100 for the full control effect; nearly all actives have a fitted effect of over 65% in size
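Luminescence read by CCD imaging after purified firefly luciferase (10nM final) was added to substrate buffer holding 10uM D-luciferin and 10uM ATP, pH 7.5, pre-dosed with compound.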
hNpr1 antagonist = blocks ANP-stimulated signaling of human Npr1 receptor; P16066; HEK293 hNpr1 GloSensor cGMP, ANP-stimulated luminescence; Potency, µM (doses to about 46.3 µM), for inactives: at the highest dose activity change, negative = inhibition, usual class: inhibitors; 1.6% of 76,000 active; AID 1347048; calls by dose curve; also: % is scaled to controls: 0 for no effect and ±100 for the full control effect; nearly all actives have a fitted effect of over 60% in size
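Compound pre-incubated 30 min at room temperature on GloSensor-loaded HEK293 cells stably carrying hNpr1 and the pGS-40F cGMP biosensor. Stimulation uses hNppA at 0.1 nM final; luminescence is taken at baseline and 20 min post-agonist.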
NPR1 antag cnf = confirmation of human Npr1 natriuretic peptide receptor antagonists | Potency, µM (series often up to 57.6 µM), for inactives: top-dose activity change, negative = inhibition, most hits filed as inhibitors | HEK293 hNpr1 cGMP GloSensor luminescence, ANP-stimulated | 76% of 1,400 active | shares compounds with hNpr1 antagonist; calls by dose curve; also: nearly all actives have a fitted effect of over 70% in size
Npr2 selectivity = selectivity test of Npr1 antagonists against human Npr2; shares compounds with hNpr1 antagonist; HEK293 hNpr2 GloSensor cGMP luminescence, CNP-stimulated; Potency, µM (titrated, usually from 57.6 µM), inactives show at the top dose activity change, negative = inhibition, usual class: inhibitors; 67% of 1,400 active; AID 1347046; calls by dose curve; also: nearly all actives have a fitted effect of over 70% in size
Target sequence (P20594 whole entry, looked up): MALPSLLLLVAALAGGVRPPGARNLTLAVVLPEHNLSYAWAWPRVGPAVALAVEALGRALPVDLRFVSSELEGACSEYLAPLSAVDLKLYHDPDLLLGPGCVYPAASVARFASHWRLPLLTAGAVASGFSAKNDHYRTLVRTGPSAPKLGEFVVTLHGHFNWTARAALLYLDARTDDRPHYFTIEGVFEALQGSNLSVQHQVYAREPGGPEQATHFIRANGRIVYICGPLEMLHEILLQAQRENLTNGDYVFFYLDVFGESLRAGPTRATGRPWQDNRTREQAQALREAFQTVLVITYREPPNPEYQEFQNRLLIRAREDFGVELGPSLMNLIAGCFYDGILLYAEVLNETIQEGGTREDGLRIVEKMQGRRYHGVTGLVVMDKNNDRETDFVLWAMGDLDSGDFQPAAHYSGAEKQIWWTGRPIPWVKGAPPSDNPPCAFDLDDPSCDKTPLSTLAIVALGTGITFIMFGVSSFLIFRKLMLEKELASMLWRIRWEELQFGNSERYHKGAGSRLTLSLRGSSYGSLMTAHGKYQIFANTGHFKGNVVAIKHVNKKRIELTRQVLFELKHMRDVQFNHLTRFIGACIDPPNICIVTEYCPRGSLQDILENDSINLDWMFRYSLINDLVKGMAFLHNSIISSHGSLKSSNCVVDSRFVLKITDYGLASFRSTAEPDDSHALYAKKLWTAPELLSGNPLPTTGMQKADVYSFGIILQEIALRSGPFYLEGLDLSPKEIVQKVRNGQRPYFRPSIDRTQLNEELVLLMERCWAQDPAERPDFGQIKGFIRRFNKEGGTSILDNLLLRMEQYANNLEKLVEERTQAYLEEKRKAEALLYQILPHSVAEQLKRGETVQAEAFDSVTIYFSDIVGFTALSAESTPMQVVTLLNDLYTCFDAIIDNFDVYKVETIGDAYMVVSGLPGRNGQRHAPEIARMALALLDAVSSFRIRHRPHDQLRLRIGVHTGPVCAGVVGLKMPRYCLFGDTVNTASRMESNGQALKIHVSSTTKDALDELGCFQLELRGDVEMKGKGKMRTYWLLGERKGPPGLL
FLuc inh counter = FLuc enzyme inhibition, Npr1 counter-screen; purified FLuc enzyme, luminescence, Km substrate; shares compounds with hNpr1 antagonist; Potency, µM (top dose mostly 57.6 µM), for inactives: at the top dose activity change, negative = inhibition, usual class: inhibitors; 0.7% of 1,400 active; also: 0% is about no effect
GloSensor cGMP = control cell line activity, Npr1 antagonist counter-screen. shares compounds with hNpr1 antagonist. Potency, µM (series often up to 57.6 µM), for inactives: top-dose activity change, negative = inhibition, hits mostly inhibitors. HEK293 GloSensor cGMP, SNP-stimulated, luminescence. 69% of 1,400 active. AID 1347051; calls by dose curve; also: % is scaled to controls: 0 for no effect and ±100 for the full control effect; nearly all actives have a fitted effect of over 70% in size
* hit, by the source's call; i = inactive; ? = inconclusive; nt = not tested or not shown; [ ] = remark or other dose. Rows were chosen to be rich in hits. Some 10% of all compounds tested hit in one or more screens of this group. Unless noted, calls follow the shape of the dose curve; as a rule, active = well fitted curve in the direction sought with a large enough effect; inconclusive = small, poorly fitted or top-dose-only effect, or another doubt; inactive = no such curve, though single readings can be large; an effect the other way counts as inactive or inconclusive. Potency is read from the fitted curve at half-maximal effect.

SMILES | HEK cytotox | NIH3T3 tox | GPT2 inh | FLuc inh | hNpr1 antagonist | NPR1 antag cnf | Npr2 selectivity | FLuc inh counter | GloSensor cGMP
Cn1nccc1-c1ncc2c(n1)OCCN(Cc1ccc(F)cc1F)C2=O | ? | ? | 4%[88.5 µM] | i | 35µM* | 35µM* | 35µM* | 5%[86.2 µM] | 40µM*
CN1C(=O)CO[C@H]2CN(C(=O)C3CC3)C[C@H]21 | i | i | 0%[88.5 µM] | i | -1%[70.6 µM] | nt | nt | nt | nt
CN1CCC(NC(=O)C2(C)CCc3cnc(Nc4ccccc4)nc32)CC1 (stereo unspecified) | ? | ? | 0%[88.5 µM] | i | -3%[70.6 µM] | nt | nt | nt | nt
FC(F)(F)c1ccc(N2C3CCC2CN(Cc2cccs2)C3)cc1 | ? | ? | 5% | nt | nt | 24µM* | 21µM* | 1% | 17µM*
CC1=C(C(=O)Nc2ccccc2)C(c2cccc(C)c2)N2C(CC(=O)NC3CC3)=CSC2=N1 (stereo unspecified) | ? | ? | i | i | ? | ? | ? | -2% | ?
CCn1cc(CNC(=O)c2ccc(OC3CCN(S(=O)(=O)N(C)C)CC3)cc2)cn1 | ? | -29% | i | i | 13µM* | 19µM* | 19µM* | -3% | 11µM*
O=C(c1ccc(F)cc1)N1CCC(Cc2nc(C3CCOCC3)no2)CC1 | ? | ? | 2% | i | ? | nt | nt | nt | nt
O=C(N[C@H]1CCN2C(=O)[C@@H](Cc3c[nH]c4ccccc34)NC(=O)[C@H]12)c1cnccn1 | -25%[172 µM] | -12%[174 µM] | ? | i | -1%[70.6 µM] | nt | nt | nt | nt
CCOC(=O)[C@@H]1[C@@H](OC)C(=O)N(Cc2ccccc2)C12CCN(C(=O)c1cccc(C#N)c1)CC2 | ? | -33% | nt | nt | nt | nt | nt | nt | nt
COc1ccc(-c2cnc3[nH]cc(CC(=O)Nc4ccc(OC)nc4)c3c2)cc1 | ? | ? | 2%[88.5 µM] | i | ? | ? | ? | -1%[86.2 µM] | ?
O=S(=O)(N[C@H]1CO[C@H]2[C@@H]1OC[C@@H]2Nc1nccc(-c2ccc3c(c2)OCO3)n1)c1ccc2ccccc2c1 | ? | -48% | 3% | i | 13µM* | 24µM* | ? | 0% | ?
O=C(Nc1ccc(Cl)cc1)c1nc2c(o1)CCN(CC1CCCC1)CC2 | ? | ? | 3%[88.5 µM] | i | 28µM* | 35µM* | 31µM* | -14%[86.2 µM] | 25µM*
O=C(Nc1ccccc1)O[C@@H]1CO[C@H]2[C@@H]1OC[C@@H]2NC(=O)C1CC1 | ? | -25%[174 µM] | -9%[88.5 µM] | i | -12%[70.6 µM] | nt | nt | nt | nt
COc1cccc(-c2cn3c(n2)N(C(=O)C2CCC2)CCC3)c1 | ? | 5% | i | ? | -3% | nt | nt | nt | nt
O=C(N1CCC(n2cc(-c3nc(-c4ccccc4)no3)nn2)CC1)C1(c2ccccc2)CC1 | 32µM* | ? | i | i | 13µM* | 24µM* | 27µM* | -19% | 24µM*
Cc1ccc(C)c(C(=O)N2C[C@@H](CO)[C@H](N(C)C)C2)c1 | 0% | i | 1% | i | 9% | nt | nt | nt | nt
CC(=O)c1cccc(NC(=O)O[C@@H]2CO[C@H]3[C@@H]2OC[C@@H]3NC(=S)NC2CCCCC2)c1 | ? | ? | -4% | i | 18µM* | 24µM* | 24µM* | 0% | ?
